Results as given in PubChem BioAssay (NCATS).
Results filed as inconclusive are left out. The source made the active and inactive calls. Calls follow the shape of the dose curve; as a rule, active = well fitted cell-killing curve with a large enough effect; inconclusive = small, poorly fitted or top-dose-only effect, or effect the other way; inactive = no such curve, though single readings can be large or run the other way.

Assay: Viability qHTS for spleen associated tyrosine kinase inhibitor (SYKi) drug resistant MV4-11 cells (AID 1963824); also: nearly all actives have a fitted effect of over 35% in size
Details: SYKi-resistant MV4-11 viability, CellTiter-Glo, 72 h; series mostly up to 45 µM
In short: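 SYK-inhibitor-resistant MV4-11 AML cells were seeded at 500 per well onto compound and cultured 72 hours (37 °C, 5% CO2). CellTiter-Glo was then added, and after 10 min at room temperature, luminescence gave viability.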
Potency is read from the fitted curve at half-maximal effect.

SMILES	Potency
COC(=O)C1(C)CCC(=O)C2(C)c3c(O)cc(C(C)C)cc3C(O)C(OC(C)=O)C12 (stereo not given)	inactive
Clc1ccc([C@]23CNC[C@H]2C3)cc1Cl	inactive
C=C1[C@@H](C)[C@H]2[C@H](Cc3ccccc3)NC(=O)[C@]23OC(=O)/C=C/C(=O)CCC[C@@H](C)C/C=C/[C@H]3[C@@H]1O	920 nM (active)
C[C@@]12C[C@@H](c3ccoc3)OC(=O)C1CC[C@]1(C)[C@H]2[C@H]2C=C[C@]1(O)C(=O)O2 (stereo not given in full)	inactive
CC12CCC3C(CCC4(O)CC(O)CCC34C=O)C1(O)CCC2C1=CC(=O)OC1 (stereo not given)	231 nM (active)
CC(=O)OC[C@]12C[C@H](OC(=O)CC(C)C)C(C)=C[C@H]1O[C@@H]1[C@H](O)C[C@@]2(C)[C@]12CO2	282 nM (active)
COc1cc2c(cc1OC)[C@@]13CCN4CC5=CCO[C@H]6CC(=O)N2[C@H]1[C@H]6[C@H]5C[C@H]43	inactive
C[C@@H]1O[C@@H](O[C@H]2CC[C@@]3(C)C(CC[C@@H]4C3CC[C@]3(C)[C@@H](C5=CC(=O)OC5)CC[C@]43O)C2)[C@H](O[C@@H]2O[C@H](CO)[C@@H](O)[C@H](O)[C@H]2O)[C@H](O)[C@H]1O (stereo not given in full)	172 nM (active)
C[C@H]1O[C@@H](O[C@H]2C[C@@H](O)[C@]3(CO)C4C(CC[C@]3(O)C2)[C@@]2(O)CC[C@H](C3=CC(=O)OC3)[C@@]2(C)C[C@H]4O)[C@@H](O)[C@@H](O)[C@H]1O (stereo not given in full)	122 nM (active)
CC(=O)O[C@@H]1[C@H]2CC[C@H]3[C@@](C)(O)[C@@H]4C[C@H](O)C(C)(C)[C@@]4(O)[C@H](O)C[C@@]13C[C@@]2(C)O	inactive
Clc1ccc(CO/N=C(\Cn2ccnc2)c2ccc(Cl)cc2Cl)c(Cl)c1	9440 nM (active)
C[C@]12CC[C@@H](O)C[C@@H]1CC[C@@H]1[C@@H]2CC[C@]2(C)C(=O)[C@@H](Br)C[C@@H]12	11600 nM (active)
O=C(O)P(=O)(O)O	inactive
O=C(NCCN1CCC2(CC1)C(=O)NCN2c1cccc(F)c1)c1ccc2ccccc2c1	5800 nM (active)
CC[C@H]1/C=C\C=C/C[C@@H](C)[C@H](O)[C@@](C)(O)C(=O)[C@@H](C)[C@H](O)[C@@H](C)C(=O)[C@@H](C)[C@H](O)[C@@H](C)/C=C\C(=O)O[C@@H]2[C@H](C)[C@H](CC1)O[C@]1(CC[C@H](C)[C@H](C[C@@H](C)O)O1)[C@H]2C	6.5 nM (active)
C[C@@H](CN1CCC2(CC1)C(=O)NCN2c1cccc(F)c1)NC(=O)c1ccc(Br)cc1	13000 nM (active)
CO[C@@H]1C[C@H](O[C@H]2CC[C@@]3(C)C(CCC4C3CC[C@]3(C)[C@@H](C5=CC(=O)OC5)[C@@H](OC(C)=O)CC43O)C2)O[C@H](C)[C@@H]1O[C@H]1O[C@H](CO[C@@H]2O[C@H](CO)[C@@H](O)[C@H](O)[C@H]2O)[C@@H](O)[C@H](O)[C@H]1O (stereo not given in full)	155 nM (active)
Cc1ccc2c(c1)[C@H]1CN(C)CC[C@H]1N2C(=O)CSc1nnnn1-c1ccc(Cl)cc1	inactive
CC(=O)O[C@@H]1CC2C(C)(C)C(=O)C=C[C@]2(C)C2CC[C@]3(C)C(=CC(=O)O[C@H]3c3ccoc3)[C@@]21C (stereo not given in full)	13000 nM (active)
CC(C)[C@H]1OC(=O)[C@H](Cc2ccccc2)N(C)C(=O)[C@@H](C(C)C)OC(=O)[C@H](Cc2ccccc2)N(C)C(=O)[C@@H](C(C)C)OC(=O)[C@H](Cc2ccccc2)N(C)C1=O	5440 nM (active)
